# Inconclusive results are not listed. Activity calls are given as the source filed them. The calls were made as follows: active = hit-call score of the fitted dose curve at least 0.9, where 1 is the maximum; inconclusive = response in the unintended direction; inactive = score below 0.9.
# Assay: CCTE_Simmons_CellTiterGLO_HEK293T: Viability Assessment in CCTE's Assays for Thyroperoxidase (TPO) Inhibition, Simmons Lab (AID 2283665);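 as to AC50: cells exposed to compound for 24 h before readout; actives reduce ATP signal below DMSO vehicle meaning cytotoxicity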
# Outline: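 Cells were seeded overnight, then exposed to an eight-point series up to 87.5 uM final for 24 hours. CellTiter-Glo reagent was added and luminescence read after 20 min, giving ATP-based viability versus DMSO.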
Structure (SMILES),outcome,AC50
Clc1ccc(C(Cl)(Cl)Cl)cc1,inactive,–
O=C(O)C(F)(F)C(F)(F)C(F)(F)C(F)(F)C(F)(F)C(F)(F)C(F)(F)C(F)(F)C(F)(F)F,–,38.3 µM (active)
CCOP(=S)(OCC)SCSC(C)(C)C,–,20.9 µM (active)
O=C(NC(=O)c1c(F)cccc1F)Nc1cc(Cl)c(OC(F)(F)C(F)F)c(Cl)c1,inactive,–
CCCCCCCCCC[N+](C)(C)CCCCCCCCCC,–,3.92 µM (active)
CCC(C)(c1ccc(O)cc1)c1ccc(O)cc1,–,37.4 µM (active)
CCC(=O)O[C@H]1CC[C@H]2[C@@H]3CCC4=CC(=O)CC[C@]4(C)[C@H]3CC[C@]12C,–,9.47 µM (active)
Cc1ccc(O)c(C)c1,inactive,–
Oc1ccc(C(c2ccc(O)cc2)(C(F)(F)F)C(F)(F)F)cc1,–,11 µM (active)
Sc1ccccc1,inactive,–
Cc1ccccc1CO[C@@H]1C[C@@]2(C(C)C)CC[C@]1(C)O2,–,21.6 µM (active)
CCCCCCCCOC(=O)c1ccccc1C(=O)OCCCCCCCC,inactive,–
c1ccc(-c2ccccc2)cc1,–,34.5 µM (active)
COc1ccc(O)c(C(C)(C)C)c1,–,60.5 µM (active)
CC(c1ccc(O)cc1)(c1ccc(O)cc1)c1ccc(O)cc1,–,36.9 µM (active)
Oc1c(Cl)c(Cl)c(Cl)c(Cl)c1Cl,inactive,–
C[C@]12CCC(=O)C=C1CC[C@@H]1[C@@H]2CC[C@]2(C)C(=O)CC[C@@H]12,inactive,–
CCCCCCCCCc1ccc(O)cc1,–,15.7 µM (active)
O=C(O)C(F)(F)C(F)(F)C(F)(F)C(F)(F)C(F)(F)C(F)(F)C(F)(F)C(F)(F)F,–,21.8 µM (active)
CC(C)(c1ccccc1)c1ccc(O)cc1,–,12.2 µM (active)
COS(=O)(=O)OC,inactive,–

# From PubChem BioAssay (EPA / NIEHS)
